In all, about 5,500 compounds went through this assay and about 2,000 (36%) were called active. Another 18% or so got no clear call; they are omitted. Cut-off read from the data, not from the text of the source: active = normalized growth mostly below about 0.91 (no sharp cut-off); inconclusive = no clear call, values can overlap the other calls; inactive = mostly above about 0.92. This is one part of the list.
Experiment: chemical genetic growth profiling, strain panel (AID 1159580);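 note: tested at 20 µM; growth read once vehicle control cultures reached saturation at 30 °C; 1 = growth at the plate median or of vehicle wells; lower values mean less growth of the strain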
Conditions: growth OD

Measured: normalized growth

COc1cc(-c2coc3cc(OC)c(OC)c(OC)c3c2=O)cc(OC)c1OC
inactive: S. cerevisiae deletion strains, locus YJR066W, strain TOR1, hits give low values 0.99 | S. cerevisiae deletion strains, locus YJR075W, strain HOC1, hits give low values 0.975 | S. cerevisiae deletion strains, locus YKL009W, strain mrt4, hits give low values 0.98 | S. cerevisiae deletion strains, locus YKL068W, hits give low values 0.988 | S. cerevisiae deletion strains, locus YKL085W, strain MDH1 (second series), hits give low values 0.973 | S. cerevisiae deletion strains, locus YKL085W, strain MDH1, hits give low values 0.973 | S. cerevisiae deletion strains, locus YKL160W, strain elf1, hits give low values 0.994 | S. cerevisiae deletion strains, locus YKR001C, strain vps1, hits give low values 1.02 | S. cerevisiae deletion strains, locus YKR026C, strain gcn3, hits give low values 0.997 | S. cerevisiae deletion strains, locus YKR091W, strain srl3, hits give low values 1 | S. cerevisiae deletion strains, locus YLL001W, strain dnm1, hits give low values 0.96 | S. cerevisiae deletion strains, locus YLL026W, hits give low values 0.996 | S. cerevisiae deletion strains, locus YLL041C, strain sdh2, hits give low values 0.996 | S. cerevisiae deletion strains, locus YLR027C, strain aat2, hits give low values 1.01 | S. cerevisiae deletion strains, locus YLR039C, strain RIC1, hits give low values 1 | S. cerevisiae deletion strains, locus YLR058C, strain SHM2, hits give low values 0.99 | S. cerevisiae deletion strains, locus YLR102C, strain apc9, hits give low values 1 | S. cerevisiae deletion strains, locus YLR113W, strain HOG1, hits give low values 0.98 | S. cerevisiae deletion strains, locus YLR221C, strain rsa3, hits give low values 0.997 | S. cerevisiae deletion strains, locus YLR258W, strain gsy2, hits give low values 0.989 | S. cerevisiae deletion strains, locus YLR262C, strain YPT6 (second series), hits give low values 0.972 | S. cerevisiae deletion strains, locus YLR262C, strain YPT6, hits give low values 1.01 | S. cerevisiae deletion strains, locus YLR268W, strain sec22, hits give low values 1.03 | S. cerevisiae deletion strains, locus YLR320W, strain mms22, hits give low values 1.01 | S. cerevisiae deletion strains, locus YLR330W, strain CHS5, hits give low values 0.998 | S. cerevisiae deletion strains, locus YLR342W, strain FKS1 (second series), hits give low values 1.08 | S. cerevisiae deletion strains, locus YLR342W, strain FKS1, hits give low values 1.01 | S. cerevisiae deletion strains, locus YLR357W, strain rsc2, hits give low values 0.953 | S. cerevisiae deletion strains, locus YLR370C, strain arc18, hits give low values 0.997 | S. cerevisiae deletion strains, locus YLR371W, strain rom2, hits give low values 1.01 | S. cerevisiae deletion strains, locus YLR384C, strain iki3, hits give low values 0.982 | S. cerevisiae deletion strains, locus YLR418C, strain cdc73, hits give low values 0.984 | S. cerevisiae deletion strains, locus YML016C, strain PPZ1, hits give low values 1 | S. cerevisiae deletion strains, locus YML032C, strain rad52, hits give low values 1.01 | S. cerevisiae deletion strains, locus YML120C, strain ndi1, hits give low values 0.997 | S. cerevisiae deletion strains, locus YML124C, strain tub3, hits give low values 0.989 | S. cerevisiae deletion strains, locus YMR058W, strain fet3, hits give low values 1.01 | S. cerevisiae deletion strains, locus YMR078C, strain ctf18, hits give low values 1.01 | S. cerevisiae deletion strains, locus YMR125W, strain sto1, hits give low values 0.992 | S. cerevisiae deletion strains, locus YMR129W, hits give low values 0.989 | S. cerevisiae deletion strains, locus YMR205C, strain PFK2, hits give low values 1.01 | S. cerevisiae deletion strains, locus YMR223W, strain ubp8, hits give low values 0.998 | S. cerevisiae deletion strains, locus YMR231W, strain pep5, hits give low values 0.987 | S. cerevisiae deletion strains, locus YMR307W, strain GAS1, hits give low values 1.13 | S. cerevisiae deletion strains, locus YNL067W, strain RPL9B, hits give low values 0.973 | S. cerevisiae deletion strains, locus YNL071W, strain lat1, hits give low values 1 | S. cerevisiae deletion strains, locus YNL183C, strain NPR1, hits give low values 0.984 | S. cerevisiae deletion strains, locus YNL209W, strain ssb2, hits give low values 1 | S. cerevisiae deletion strains, locus YNL233W, strain BNI4, hits give low values 0.982 | S. cerevisiae deletion strains, locus YNL248C, strain rpa49, hits give low values 0.983 | S. cerevisiae deletion strains, locus YNL250W, strain rad50, hits give low values 0.944 | S. cerevisiae deletion strains, locus YNL271C, strain bni1, hits give low values 0.995 | S. cerevisiae deletion strains, locus YNL298W, strain CLA4, hits give low values 0.996 | S. cerevisiae deletion strains, locus YNL307C, strain MCK1, hits give low values 1 | S. cerevisiae deletion strains, locus YNL322C, strain KRE1 (second series), hits give low values 0.998 | S. cerevisiae deletion strains, locus YNR049C, strain mso1, hits give low values 1 | S. cerevisiae deletion strains, locus YNR052C, strain pop2, hits give low values 0.977 | S. cerevisiae deletion strains, locus YOL012C, strain htz1 1.11 | S. cerevisiae deletion strains, locus YOL147C, strain pex11, hits give low values 0.998 | S. cerevisiae deletion strains, locus YOR001W, strain rrp6, hits give low values 0.997 | S. cerevisiae deletion strains, locus YOR061W, strain CKA2, hits give low values 1.01 | S. cerevisiae deletion strains, locus YOR069W, strain VPS5, hits give low values 0.989 | S. cerevisiae deletion strains, locus YOR070C, strain gyp1, hits give low values 0.991 | S. cerevisiae deletion strains, locus YOR080W, strain dia2, hits give low values 0.995 | S. cerevisiae deletion strains, locus YOR083W, strain WHI5, hits give low values 0.996 | S. cerevisiae deletion strains, locus YOR106W, strain vam3, hits give low values 0.988 | S. cerevisiae deletion strains, locus YOR136W, strain idh2, hits give low values 0.993 | S. cerevisiae deletion strains, locus YOR144C, strain elg1, hits give low values 0.997 | S. cerevisiae deletion strains, locus YOR184W, strain ser1, hits give low values 1.08 | S. cerevisiae deletion strains, locus YOR231W, strain MKK1, hits give low values 1.04 | S. cerevisiae deletion strains, locus YOR265W, strain rbl2, hits give low values 1.01 | S. cerevisiae deletion strains, locus YOR270C, strain vph1, hits give low values 1.01 | S. cerevisiae deletion strains, locus YOR290C, strain snf2, hits give low values 1.01 | S. cerevisiae deletion strains, locus YOR316C, strain cot1, hits give low values 0.99 | S. cerevisiae deletion strains, locus YPL051W, strain arl3, hits give low values 0.994 | S. cerevisiae deletion strains, locus YPL055C, strain LGE1, hits give low values 1.03 | S. cerevisiae deletion strains, locus YPL078C, strain atp4, hits give low values 0.998 | S. cerevisiae deletion strains, locus YPL106C, strain sse1, hits give low values 0.984 | S. cerevisiae deletion strains, locus YPL240C, strain hsp82, hits give low values 1 | S. cerevisiae deletion strains, locus YPL256C, strain CLN2, hits give low values 1.03 | S. cerevisiae deletion strains, locus YPR119W, strain clb2, hits give low values 0.975 | S. cerevisiae deletion strains, locus YPR141C, strain kar3, hits give low values 0.972 | S. cerevisiae deletion strains, locus YPR163C, strain tif3, hits give low values 1 | S. cerevisiae deletion strains, locus YPR167C, strain met16, hits give low values 0.995 | S. cerevisiae deletion strains, strain wtn01, hits give low values 1.03 | S. cerevisiae strains, strain wild type, hits give low values 1.02

Source: PubChem BioAssay AID1159580 (chemical genetic matrix, 2015)
